Assay [1] in a line: optical density shifts of acrAB sulA E. coli – strain DRC41, OD650, 48 h, E. coli filamentation inducer project, primary screen (AID 1152).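 Also: E. coli MC1000 strain DRC41 lacking acrAB efflux pump and sulA.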 The note with it: higher = more signal, called active from +8 up or from −8 down.
Assay [2] in a line: probe aLefty1 binding on compound microarray – biochemical, small-molecule microarray, 635/667 nm fluorescence, primary screen (AID 1153).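 Also: score merges spot fluorescence with signal-to-noise ratio from the scanned slide images.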 Conditions: higher = more signal.
Assay [3] can be described thus: plasmodial surface anion channel blockers, osmotic lysis – cell-based, P. falciparum Indochina, OD700, 1 h, primary screen (AID 1154). The note with it: P. falciparum Indochina infected RBC osmotic lysis, higher = more signal, called active from +8 up or from −8 down.
Assay [4] is described as follows: plasmodial surface anion channel blockers, osmotic lysis – cell-based, P. falciparum Indochina, OD700, 2 h, primary screen (AID 1155).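 Also: lysis reports solute entry through the parasite surface anion channel PSAC.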 The note with it: P. falciparum Indochina infected erythrocytes, higher = more signal, called active from +8 up or from −8 down.
Assay [5] can be described thus: changes in parasitized red cell lysis, either direction – P. falciparum Indochina, OD700, 3 h, PSAC antagonist project, primary screen (AID 1156). The note with it: P. falciparum-infected erythrocytes, osmotic lysis, higher = more signal, called active from +8 up or from −8 down.
Assay [6] in a line: plasmodial surface anion channel blockers, osmotic lysis – cell-based, P. falciparum Indochina, OD700, 18 h, primary screen (AID 1157). The note with it: P. falciparum Indochina infected erythrocytes, osmotic lysis OD700, 18 h; higher = more signal, called active from +8 up or from −8 down.
Assay [7] can be described thus: S6 kinase pathway phospho-S6 level changes – cell-based, A549, cytoblot, luminescence, serum-stimulated, primary screen (AID 1158).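 Also: serum-stimulated A549 lung adenocarcinoma cells; signal is phosphorylated S6 detected by cytoblot immunostaining with HRP secondary.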 The note with it: 5 h, higher = more signal.
Assay [8] addresses NADPH oxidase 2 (Homo sapiens) (UniProt P04839). As to the kind of experiment: compounds shifting NOX2 Amplex Red fluorescence – cell-based, HEK293-NOX2, PMA-stimulated, NOX inhibitor project, primary screen (AID 1159). Also: test concentration not given here. The note with it: 45 min, higher = more signal, called active from +8 up or from −8 down.
Assay [9] has as its target NADPH oxidase 4 (Homo sapiens) (UniProt Q9NPH5). As to the kind of experiment: compounds shifting NOX4 Amplex Red fluorescence – cell-based, HEK293-NOX4, tetracycline-induced, NOX inhibitor project, primary screen (AID 1160). Conditions: HEK293-NOX4, Amplex Red H2O2 fluorescence, 45 min; higher = more signal, called active from +8 up or from −8 down.
Assay [10] addresses NADPH oxidase 5 (Homo sapiens) (UniProt Q96PH1). As to the kind of experiment: compounds shifting NOX5 Amplex Red fluorescence – cell-based, HEK293-NOX5, NOX inhibitor project, primary screen (AID 1161). The note with it: HEK293-NOX5, ionomycin, 45 min, higher = more signal.
Assay [11] can be described thus: compound effects on lung adenocarcinoma cell viability – A549, calcein-AM fluorescence, 48 h, basal, profiling panel (AID 1162). Also: test concentration not given here. The note with it: higher = more signal.
A short description of assay [12]: compound effects on differentiated 3T3-L1 adipocyte viability – cell-based, 3T3-L1 adipocytes, calcein-AM fluorescence, 48 h, basal, profiling panel (AID 1163). Also: test concentration not given here. Conditions: 3T3-L1 adipocytes viability, higher = more signal.
Assay [13] is described as follows: compound effects on hepatocellular carcinoma cell viability – HepG2, calcein-AM fluorescence, 48 h, basal, profiling panel (AID 1164). Also: test concentration not given here. The note with it: higher = more signal.
Assay [14] in a line: compound effects on multiple myeloma cell viability – MM1S, calcein-AM fluorescence, 48 h, basal, profiling panel (AID 1165). Also: test concentration not given here. Conditions: higher = more signal.
A short description of assay [15]: calcein-AM signal in unstimulated myeloma cells – cell-based, calcein-AM fluorescence, 48 h, PK04 Diversity Set, profiling panel (AID 1166).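 Also: cells grown under basal conditions without added stimulus; test concentration not given here.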 Conditions: RPMI8226 myeloma viability, higher = more signal.
Assay [16] in a line: JC-1 mitochondrial signal, unstimulated HepG2 cells – cell-based, JC-1 fluorescence, 24 h, 100 nL compound, profiling panel (AID 1167). Also: test concentration not given here. The note with it: HepG2 mitochondrial potential, higher = more signal.
Assay [17] is described as follows: JC-1 mitochondrial signal, unstimulated adipocytes – cell-based, JC-1 fluorescence, 3T3-L1 adipocytes, 24 h, 100 nL compound, profiling panel (AID 1168). Also: test concentration not given here. Conditions: JC-1 mitochondrial fluorescence, higher = more signal, called active from +8 up or from −8 down.
The nature of assay [18]: JC-1 mitochondrial signal, unstimulated myeloma cells – cell-based, JC-1 fluorescence, RPMI8226, 24 h, 100 nL compound, profiling panel (AID 1169). Also: test concentration not given here. Conditions: JC-1 mitochondrial potential fluorescence, higher = more signal.
Assay [19] in a line: JC-1 mitochondrial signal, unstimulated MM1S myeloma – cell-based, JC-1 fluorescence, 24 h, 100 nL compound, profiling panel (AID 1170). Also: test concentration not given here. The note with it: MM1S mitochondrial potential, higher = more signal.
The nature of assay [20]: resazurin metabolic signal in A549 cells – cell-based, resazurin fluorescence, 24 h, PK04 Diversity Set, profiling panel (AID 1171). Also: test concentration not given here. The note with it: A549 viability, higher = more signal, called active from +8 up or from −8 down.

Calls of active or inactive are those of the source.

Sequence of NADPH oxidase 4 (Homo sapiens) (Q9NPH5 whole entry, looked up): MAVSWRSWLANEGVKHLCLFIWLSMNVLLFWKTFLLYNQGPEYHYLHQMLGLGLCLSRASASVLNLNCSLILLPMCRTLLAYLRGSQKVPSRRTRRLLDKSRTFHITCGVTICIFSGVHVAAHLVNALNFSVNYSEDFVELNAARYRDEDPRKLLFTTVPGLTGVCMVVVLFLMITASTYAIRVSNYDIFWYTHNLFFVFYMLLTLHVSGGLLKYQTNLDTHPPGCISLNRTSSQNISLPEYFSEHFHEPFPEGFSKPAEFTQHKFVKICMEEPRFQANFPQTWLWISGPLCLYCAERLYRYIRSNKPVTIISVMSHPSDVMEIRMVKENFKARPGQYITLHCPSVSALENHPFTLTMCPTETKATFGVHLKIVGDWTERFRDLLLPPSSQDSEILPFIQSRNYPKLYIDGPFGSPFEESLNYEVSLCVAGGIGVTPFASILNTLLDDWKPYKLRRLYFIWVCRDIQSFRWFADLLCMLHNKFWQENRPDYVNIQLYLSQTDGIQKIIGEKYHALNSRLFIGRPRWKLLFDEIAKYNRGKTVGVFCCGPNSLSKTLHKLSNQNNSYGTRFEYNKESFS
Sequence of NADPH oxidase 5 (Homo sapiens) (Q96PH1 whole entry, looked up): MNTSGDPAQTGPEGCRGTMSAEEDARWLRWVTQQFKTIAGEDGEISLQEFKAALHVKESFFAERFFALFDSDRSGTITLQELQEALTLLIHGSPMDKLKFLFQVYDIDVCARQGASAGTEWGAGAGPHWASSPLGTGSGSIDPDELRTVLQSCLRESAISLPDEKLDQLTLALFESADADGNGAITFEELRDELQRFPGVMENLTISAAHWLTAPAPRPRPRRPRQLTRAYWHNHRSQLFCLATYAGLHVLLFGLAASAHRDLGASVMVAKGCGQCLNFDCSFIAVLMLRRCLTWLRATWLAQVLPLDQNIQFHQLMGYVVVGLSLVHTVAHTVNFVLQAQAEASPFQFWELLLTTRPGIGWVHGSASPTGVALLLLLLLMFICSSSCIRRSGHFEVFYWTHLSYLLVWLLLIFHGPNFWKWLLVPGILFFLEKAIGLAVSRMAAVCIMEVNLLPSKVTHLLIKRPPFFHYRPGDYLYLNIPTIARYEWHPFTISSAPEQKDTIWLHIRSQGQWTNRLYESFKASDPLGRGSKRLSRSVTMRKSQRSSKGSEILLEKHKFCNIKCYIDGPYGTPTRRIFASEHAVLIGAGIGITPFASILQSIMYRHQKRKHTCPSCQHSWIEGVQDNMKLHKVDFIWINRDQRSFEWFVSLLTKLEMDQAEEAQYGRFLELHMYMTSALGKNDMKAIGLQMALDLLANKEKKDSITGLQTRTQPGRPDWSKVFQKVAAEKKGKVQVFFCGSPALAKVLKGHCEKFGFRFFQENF
Sequence of NADPH oxidase 2 (Homo sapiens) (P04839 whole entry, looked up): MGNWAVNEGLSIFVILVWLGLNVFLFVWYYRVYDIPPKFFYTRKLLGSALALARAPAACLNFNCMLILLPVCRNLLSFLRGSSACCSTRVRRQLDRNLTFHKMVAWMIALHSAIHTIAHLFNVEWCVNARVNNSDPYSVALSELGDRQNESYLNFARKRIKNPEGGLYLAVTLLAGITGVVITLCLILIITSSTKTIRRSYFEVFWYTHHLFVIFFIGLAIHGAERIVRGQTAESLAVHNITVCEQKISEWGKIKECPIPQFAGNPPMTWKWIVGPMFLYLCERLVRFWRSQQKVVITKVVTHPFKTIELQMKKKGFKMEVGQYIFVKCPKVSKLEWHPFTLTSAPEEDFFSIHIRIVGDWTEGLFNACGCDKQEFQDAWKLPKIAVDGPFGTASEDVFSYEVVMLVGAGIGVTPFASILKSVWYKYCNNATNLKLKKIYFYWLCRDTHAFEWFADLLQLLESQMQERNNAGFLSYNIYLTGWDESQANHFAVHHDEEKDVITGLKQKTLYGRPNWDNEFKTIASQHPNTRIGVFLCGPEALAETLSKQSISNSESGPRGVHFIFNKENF

For `CC(C)=C1C(=O)C(c2ccccc2)=C2CN3C(=O)N(CCc4ccccc4)C(=O)[C@]3(Cc3ccccc3)[C@H]21`, the z-score in assay [1] was -1.7 (inactive); in assay [3], 20.9 (active); in [4] it was 3.79 (inactive); in [5], 1.3 (inactive); in [6], 0.913 (inactive); in assay [7], -0.621. The z-score in assay [8] was -0.379 (inactive); in [9] it was 0.1 (inactive); in [10] it was 0.365; in assay [11] it was -0.778; in assay [12], 0.66; in assay [13], 0.0577. Also, the z-score in assay [14] was 0.492; in assay [15] it was -0.895; in [16], -0.366; in assay [17] it was -0.623 (inactive); in assay [18] it was -0.0727; in assay [19] it was -0.496. In assay [20], the z-score is -0.723 (inactive). The molecule further showed a composite z-score in assay [2] of 0.341.
In the case of `C=CC[C@@]12N=C(c3ccc(OCCCO)cc3)O[C@@H]1c1ccccc1CN(Cc1ccccc1)C2=O`, the z-score in assay [1] was 0.786 (inactive); in [3], 28.3 (active); in assay [4], 24.9 (active); in [5], 3.34 (inactive); in [6] it was 2.29 (inactive); in assay [7], 0.557. For the same molecule, the z-score in assay [8] is -1.33 (inactive); in assay [9], -0.765 (inactive); in assay [10], -1.71; in assay [11], -0.843; in [12] it was 2.38; in [13] it was -1.92. Further, the z-score in assay [14] was -3.46; in assay [15] it was -4.51; in assay [16] it was 0.0441; in assay [17], -0.218 (inactive); in assay [18], -1.36; in [19], -1.45. In addition, the z-score in assay [20] is -1.9 (inactive). Also, in [2], the composite z-score is 0.271.
With `C=CC[C@]1(C(=O)NCC(O)CO)N=C(c2ccc(OCCCO)cc2)O[C@H]1c1ccccc1` (stereo not given in full), the z-score was 1.46 (inactive) in assay [1]; 6.95 (inactive) in assay [3]; 0.741 (inactive) in assay [4]; 1.55 (inactive) in [5]; 0.618 (inactive) in [6]; 0.672 in assay [7]. The z-score was 1.22 (inactive) in assay [8]; 0.542 (inactive) in assay [9]; 0.195 in assay [10]; 0.495 in assay [11]; 0.991 in assay [12]; 0.417 in assay [13]. For the same molecule, the z-score in assay [14] was -0.176; in assay [15], 0.213; in assay [16] it was -0.0851; in assay [17], -0.386 (inactive); in assay [18] it was -0.895; in assay [19] it was 0.334. Also, the z-score in assay [20] was 0.912 (inactive). The composite z-score in assay [2] is -0.179.
For the molecule `CCOC(=O)C[C@H]1[C@H](OC(=O)c2ccccc2-c2ccccc2)[C@@H](NC(=O)c2ccc(-c3ccccc3)cc2)c2cc(OCCCO)ccc2N1C(=O)Cc1ccc(OC)cc1`, the z-score in assay [1] was -0.866 (inactive); in assay [3], 17.3 (active); in assay [4], 2.83 (inactive); in [5], -0.405 (inactive); in [6], 0.575 (inactive); in [7] it was 0.111. Also, the z-score is 0.155 (inactive) in [8]; 1.22 (inactive) in [9]; 1.21 in assay [10]; -0.183 in assay [11]; -0.367 in [12]; 0.29 in assay [13]. Further, the z-score in assay [14] was 0.0542; in [15] it was -0.997; in [16] it was 0.181; in assay [17] it was -0.421 (inactive); in assay [18] it was -0.616; in assay [19] it was 0.103. Besides, in assay [20], the z-score was 0.0911 (inactive). Besides, the composite z-score in [2] is -0.147.
